Reference: PubChem BioAssay AID1159580 (chemical genetic matrix, 2015)
The campaign covered roughly 5,500 compounds. About 2,000 (36%) were called active. About 18% were inconclusive and are not listed. Rule as the data show it: active = normalized growth mostly below about 0.91 (no sharp cut-off); inconclusive = no clear call, values can overlap the other calls; inactive = mostly above about 0.92. This is one part of the list.

Assay: chemical genetic growth profiling, strain panel (AID 1159580);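 also: tested at 20 µM; growth read once vehicle control cultures reached saturation at 30 °C; 1 = growth at the plate median or of vehicle wells; lower values mean less growth of the strain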
Conditions: growth OD

Measured: normalized growth

CC(C(=O)O)c1ccc(C(=O)c2cccs2)cc1 (stereo not drawn)
inactive: S. cerevisiae deletion strains, locus YKL009W, strain mrt4, active compounds read low 1.02 | S. cerevisiae deletion strains, locus YKL068W, active compounds read low 1.01 | S. cerevisiae deletion strains, locus YKL085W, strain MDH1 (second series), active compounds read low 0.983 | S. cerevisiae deletion strains, locus YKL085W, strain MDH1, active compounds read low 0.983 | S. cerevisiae deletion strains, locus YKL160W, strain elf1, active compounds read low 0.992 | S. cerevisiae deletion strains, locus YKL190W, strain CNB1, active compounds read low 1 | S. cerevisiae deletion strains, locus YKR001C, strain vps1, active compounds read low 1.01 | S. cerevisiae deletion strains, locus YKR026C, strain gcn3, active compounds read low 0.987 | S. cerevisiae deletion strains, locus YKR091W, strain srl3, active compounds read low 1.01 | S. cerevisiae deletion strains, locus YLL001W, strain dnm1, active compounds read low 0.995 | S. cerevisiae deletion strains, locus YLL026W, active compounds read low 0.99 | S. cerevisiae deletion strains, locus YLL041C, strain sdh2, active compounds read low 0.996 | S. cerevisiae deletion strains, locus YLR027C, strain aat2, active compounds read low 1.01 | S. cerevisiae deletion strains, locus YLR039C, strain RIC1, active compounds read low 1.01 | S. cerevisiae deletion strains, locus YLR058C, strain SHM2, active compounds read low 1.01 | S. cerevisiae deletion strains, locus YLR102C, strain apc9, active compounds read low 1.01 | S. cerevisiae deletion strains, locus YLR113W, strain HOG1, active compounds read low 0.968 | S. cerevisiae deletion strains, locus YLR221C, strain rsa3, active compounds read low 0.991 | S. cerevisiae deletion strains, locus YLR258W, strain gsy2, active compounds read low 1 | S. cerevisiae deletion strains, locus YLR262C, strain YPT6 (second series), active compounds read low 0.951 | S. cerevisiae deletion strains, locus YLR262C, strain YPT6, active compounds read low 1 | S. cerevisiae deletion strains, locus YLR268W, strain sec22, active compounds read low 1.01 | S. cerevisiae deletion strains, locus YLR320W, strain mms22, active compounds read low 1 | S. cerevisiae deletion strains, locus YLR330W, strain CHS5, active compounds read low 0.999 | S. cerevisiae deletion strains, locus YLR342W, strain FKS1 (second series), active compounds read low 1 | S. cerevisiae deletion strains, locus YLR342W, strain FKS1, active compounds read low 1 | S. cerevisiae deletion strains, locus YLR357W, strain rsc2, active compounds read low 0.967 | S. cerevisiae deletion strains, locus YLR370C, strain arc18, active compounds read low 0.998 | S. cerevisiae deletion strains, locus YLR371W, strain rom2, active compounds read low 1.02 | S. cerevisiae deletion strains, locus YLR384C, strain iki3, active compounds read low 1.01 | S. cerevisiae deletion strains, locus YLR418C, strain cdc73, active compounds read low 1.03 | S. cerevisiae deletion strains, locus YML016C, strain PPZ1, active compounds read low 1.01 | S. cerevisiae deletion strains, locus YML032C, strain rad52, active compounds read low 1.02 | S. cerevisiae deletion strains, locus YML120C, strain ndi1, active compounds read low 1 | S. cerevisiae deletion strains, locus YML124C, strain tub3, active compounds read low 1.02 | S. cerevisiae deletion strains, locus YMR058W, strain fet3, active compounds read low 1.02 | S. cerevisiae deletion strains, locus YMR078C, strain ctf18, active compounds read low 1.02 | S. cerevisiae deletion strains, locus YMR125W, strain sto1, active compounds read low 0.976 | S. cerevisiae deletion strains, locus YMR129W, active compounds read low 0.985 | S. cerevisiae deletion strains, locus YMR205C, strain PFK2, active compounds read low 0.965 | S. cerevisiae deletion strains, locus YMR223W, strain ubp8, active compounds read low 1.02 | S. cerevisiae deletion strains, locus YMR231W, strain pep5, active compounds read low 0.991 | S. cerevisiae deletion strains, locus YMR263W, strain SAP30, active compounds read low 1 | S. cerevisiae deletion strains, locus YMR307W, strain GAS1, active compounds read low 0.997 | S. cerevisiae deletion strains, locus YNL067W, strain RPL9B, active compounds read low 1 | S. cerevisiae deletion strains, locus YNL071W, strain lat1, active compounds read low 1 | S. cerevisiae deletion strains, locus YNL153C, strain GIM3, active compounds read low 1 | S. cerevisiae deletion strains, locus YNL183C, strain NPR1, active compounds read low 0.949 | S. cerevisiae deletion strains, locus YNL209W, strain ssb2, active compounds read low 1.01 | S. cerevisiae deletion strains, locus YNL233W, strain BNI4, active compounds read low 1 | S. cerevisiae deletion strains, locus YNL248C, strain rpa49, active compounds read low 1.02 | S. cerevisiae deletion strains, locus YNL250W, strain rad50, active compounds read low 1.01 | S. cerevisiae deletion strains, locus YNL271C, strain bni1, active compounds read low 1.02 | S. cerevisiae deletion strains, locus YNL298W, strain CLA4, active compounds read low 1.02 | S. cerevisiae deletion strains, locus YNL307C, strain MCK1, active compounds read low 1.02 | S. cerevisiae deletion strains, locus YNL322C, strain KRE1 (second series), active compounds read low 0.994 | S. cerevisiae deletion strains, locus YNR049C, strain mso1, active compounds read low 0.998 | S. cerevisiae deletion strains, locus YNR052C, strain pop2, active compounds read low 1.01 | S. cerevisiae deletion strains, locus YOL006C, strain TOP1, active compounds read low 0.978 | S. cerevisiae deletion strains, locus YOL012C, strain htz1 0.883 | S. cerevisiae deletion strains, locus YOL147C, strain pex11, active compounds read low 1.01 | S. cerevisiae deletion strains, locus YOR001W, strain rrp6, active compounds read low 1.01 | S. cerevisiae deletion strains, locus YOR061W, strain CKA2, active compounds read low 1.01 | S. cerevisiae deletion strains, locus YOR069W, strain VPS5, active compounds read low 1 | S. cerevisiae deletion strains, locus YOR070C, strain gyp1, active compounds read low 1 | S. cerevisiae deletion strains, locus YOR080W, strain dia2, active compounds read low 0.988 | S. cerevisiae deletion strains, locus YOR083W, strain WHI5, active compounds read low 1 | S. cerevisiae deletion strains, locus YOR106W, strain vam3, active compounds read low 0.995 | S. cerevisiae deletion strains, locus YOR136W, strain idh2, active compounds read low 1.02 | S. cerevisiae deletion strains, locus YOR144C, strain elg1, active compounds read low 1.02 | S. cerevisiae deletion strains, locus YOR184W, strain ser1, active compounds read low 1.02 | S. cerevisiae deletion strains, locus YOR231W, strain MKK1, active compounds read low 0.993 | S. cerevisiae deletion strains, locus YOR265W, strain rbl2, active compounds read low 0.992 | S. cerevisiae deletion strains, locus YOR270C, strain vph1, active compounds read low 0.997 | S. cerevisiae deletion strains, locus YOR290C, strain snf2, active compounds read low 1.01 | S. cerevisiae deletion strains, locus YOR316C, strain cot1, active compounds read low 1.02 | S. cerevisiae deletion strains, locus YPL051W, strain arl3, active compounds read low 0.989 | S. cerevisiae deletion strains, locus YPL055C, strain LGE1, active compounds read low 1.02 | S. cerevisiae deletion strains, locus YPL078C, strain atp4, active compounds read low 0.983 | S. cerevisiae deletion strains, locus YPL106C, strain sse1, active compounds read low 0.979 | S. cerevisiae deletion strains, locus YPL240C, strain hsp82, active compounds read low 0.992 | S. cerevisiae deletion strains, locus YPL256C, strain CLN2, active compounds read low 1.02 | S. cerevisiae deletion strains, locus YPR119W, strain clb2, active compounds read low 1.01 | S. cerevisiae deletion strains, locus YPR141C, strain kar3, active compounds read low 1.01 | S. cerevisiae deletion strains, locus YPR163C, strain tif3, active compounds read low 1.02 | S. cerevisiae deletion strains, locus YPR167C, strain met16, active compounds read low 1.02 | S. cerevisiae deletion strains, strain wtn01, active compounds read low 1.01 | S. cerevisiae strains, strain wild type, active compounds read low 1
